GRK2 inh – blocks RNA aptamer binding to human GRK2; inhibition of aptamer binding, % at 10 µM; bead flow cytometry, FAM-aptamer displacement from GRK2; P25098; hit rate 0.59% among 330,000;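 active = inhibition of aptamer binding above 40%, roughly 3 SD of noise, on plates passing a quality check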;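 also: median bead fluorescence of bound FAM aptamer so fluorescent compounds give negative values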
Efflux pump mplx – antifungal efflux pump inhibition, Nile Red retention; S. cerevisiae Candida pump triplex; inhibition, % at 10 µM; hit rate 0.44% among 330,000; AID 485275;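 active = plate passing quality check with inhibition over a set limit, or well fluorescence over plate mean plus 4 SD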;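 also: Nile Red retained in pooled yeast measured as flow cytometry median fluorescence; 0% = buffer negative control and 100% = Enniatin B positive control; higher means more Nile Red kept so more efflux inhibition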
Rtt109 Vps75 – blocks Candida albicans Rtt109/Vps75 acetyltransferase activity. inhibition, % at 34.9 µM. hit rate 0.16% among 330,000. AID 540336. purified Rtt109/Vps75, ThioGlo CoA-SH fluorescence, 4 h;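 active = inhibition of at least 50% in every replicate; inconclusive = best replicate reaches 50% inhibition but some replicates fall short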
HDAC3 inhib – inhibitors of human histone deacetylase 3; hit rate 0.15% among 320,000; inhibition, % at 8.3 µM; recombinant HDAC3, fluorogenic peptide/trypsin coupled, fluorescence; AID 2718; in the data active = inhibition above about 26%, passing the limit was not always enough; inconclusive = no clear call, values can overlap the other calls
Target sequence (O15379 whole entry, looked up): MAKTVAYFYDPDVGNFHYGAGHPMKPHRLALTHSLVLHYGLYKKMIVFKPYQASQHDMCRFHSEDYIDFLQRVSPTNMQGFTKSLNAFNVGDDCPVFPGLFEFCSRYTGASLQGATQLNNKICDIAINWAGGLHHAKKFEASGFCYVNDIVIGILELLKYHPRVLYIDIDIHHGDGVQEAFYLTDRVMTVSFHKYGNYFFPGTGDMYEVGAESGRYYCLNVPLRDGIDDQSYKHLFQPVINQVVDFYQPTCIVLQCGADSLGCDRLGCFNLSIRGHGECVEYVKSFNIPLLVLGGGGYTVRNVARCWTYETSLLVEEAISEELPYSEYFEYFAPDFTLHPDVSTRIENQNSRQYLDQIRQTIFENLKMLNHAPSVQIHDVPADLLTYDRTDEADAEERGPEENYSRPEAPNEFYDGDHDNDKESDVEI
ALR H2O2 inh – human ALR oxidase inhibition via reduced H2O2; inhibition, % (no concentration beside the values); AID 485317; P55789; purified ALR, DTT oxidation, H2O2 HRP-luminol luminescence; hit rate 3.8% among 290,000;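 active = mean replicate inhibition above about 79%, with every replicate also reaching it, limit read from the data; inconclusive = only one of the two criteria met; inactive = mean below limit and not every replicate reaching it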
Rce1 inhib – blocks yeast Ras-converting enzyme; Q03530; yeast membranes, quenched prenylated peptide cleavage fluorescence; calls only; hit rate 0.27% among 290,000;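 active = fall in fluorescence gain of 50% or more versus controls, with final raw signal at or below 3038400; inconclusive = same 50% fall but final raw signal above 3038400; inactive = fall in fluorescence gain under 50%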;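 also: plate controls were neutral control wells for no effect and wells lacking membranes for full effect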
GRK2 CP1 – human GRK2 inhibition confirmation, cherry pick 1. hit rate 4% among 2,000. aptamer displacement, % at 10 µM. bead-bound GRK2, FAM-aptamer displacement, flow cytometry. shares compounds with GRK2 inh;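 active = aptamer displacement above 40%, near three times the noise of non-fluorescent compounds, on plates passing quality checks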;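 also: negative values mostly reflect intrinsic compound fluorescence rather than true enhancement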
Aptamer quench SP – counter-screen for GRK2 aptamer inhibitors: fluorescent aptamer quenchers | shares compounds with GRK2 inh | AID 504580 | Carboxyfluorescein RNA aptamer on beads, flow cytometry quenching; active compounds read low | fluorescence response (% of DMSO), % at 10 µM | 2,000 tested, under 10 active;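 active = compounds that quench the bead-bound fluorescent RNA probe, cutting fluorescence to under half of the solvent control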;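 also: counterscreen run without GRK2 so only probe quenching by compound is measured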
GRK2 confirm 2 – human GRK2 inhibition confirmation, cherry pick 2; shares compounds with GRK2 inh; 360 tested, under 10 active; bead-bound GRK2, FAM-aptamer displacement, flow cytometry; inhibition of aptamer binding, % at 10 µM;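 active = inhibition of aptamer binding above 40%, about triple the noise seen with nonglowing compounds, on plates passing quality control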;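 also: negative values mostly come from compounds that fluoresce themselves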
FAM quench CP2 – aptamer fluorescence quenching in GRK2 counter-screen. shares compounds with GRK2 inh. carboxyfluorescein RNA aptamer beads, flow cytometry quenching; active compounds read low. fluorescence response vs DMSO, % at 10 µM. 360 tested, under 10 active. AID 588494;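 active = response vs DMSO under 50%, meaning signal dropped by over half, treated as fluorescence quencher; inconclusive = no clear call, values can overlap the other calls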;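 also: labelled aptamer on streptavidin beads without GRK2 as a quench counter-screen; 100% = bead fluorescence of DMSO wells and lower means quenching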
Active calls of the source: *; i = inactive; ? = inconclusive; . = not tested or not shown. This is a sample that favours compounds with a hit; in the whole collection about 4.5% have one here.

SMILES	GRK2 inh	Efflux pump mplx	Rtt109 Vps75	HDAC3 inhib	ALR H2O2 inh	Rce1 inhib	GRK2 CP1	Aptamer quench SP	others
Cc1nc(-c2cccc(S(=O)(=O)N3CC(C)CC(C)C3)c2)cs1 (centres undefined)	0	0	-1	-4	-1	i	.	.
Nc1ccccc1-n1c(=O)n(Cc2ccccc2F)c(=O)c2[nH]cnc21	0	0	1	-10	0	i	.	.
Cc1c(C(=O)N2CCN(c3ccccn3)CC2)cccc1[N+](=O)[O-]	4	0	-4	2	-6	i	1	103
COc1ccc(C(=O)Nc2ccccc2N2CCOCC2)cc1S(=O)(=O)N1CCCC1	1	0	11	5	5	.	.	.
NS(=O)(=O)c1ccc(CNC(=O)c2sccc2-c2ccccc2)cc1	0	0	4	1	-2	i	.	.
CCN(Cc1ccncc1)C(=O)CSc1ccc2ccccc2c1	0	0	9	2	38	i	.	.
Nc1c(Cl)ncnc1NCc1cccnc1	3	0	.	-10	-33	i	.	.
Cc1c(NC(=O)CSc2ccccc2Cl)c(=O)n(-c2ccccc2)n1C	1	0	.	-3	-1	i	.	.
C=CCc1c(C)nc(SCc2nc3ccccc3c(=O)[nH]2)[nH]c1=O	2	0	2	-1	7	i	.	.
CCOC(=O)Cn1c(=O)n(Cc2ccco2)c(=O)c2ccc(C(=O)NC3CCCC3)cc21	86*	0	-3	?	-5	i	-2	103
COc1ccc(-c2c(C)oc3cc(O)cc(O)c3c2=O)cc1OC	50*	1	6	1	.	i	1	102
O=C(CCN1CCOCC1)N1CCc2c([nH]c3ccccc23)C1c1cccc(Cl)c1 (centres undefined)	0	0	6	-1	.	i	1	93
COc1ccc(CCNC(=O)CN(C)S(=O)(=O)c2ccc(OC)cc2)cc1	60*	0	15	-8	.	i	8	99
COc1ccc(C(=O)Cn2c(C)nc([N+](=O)[O-])c2Br)cc1	0	0	-3	4	1	i	.	.
Cc1cc(OCC(=O)N2CCC(C(N)=O)CC2)c2c(C)cc(=O)oc2c1	0	0	3	-36	-7	i	.	.
C#CCOCCOCCOCCNc1nc(N2CCN(C(=O)CCCCCCCCCCNC(=O)[C@@H]([C@H](C)O)n3cc(C)nn3)CC2)nc(N2CCN(C(=O)CCCCCCCCCCNC(=O)[C@@H]([C@H](C)O)n3cc(C)nn3)CC2)n1	52*	0	3	5	-4	.	5	102
COC(=O)[C@H](CC(C)C)NC(=O)c1cc2c(cn1)[nH]c1ccccc12	0	0	12	-6	.	i	.	.
Clc1cccc(CN2CCSCC2)c1	99*	0	-3	-3	-4	i	34	102
COc1ccc(C(=O)N2CCC3(CC2)NCCc2[nH]cnc23)cc1	2	0	30	-2	.	i	.	.
COc1ccc(C)cc1NC(=O)c1ccc2c(c1)C(=O)N(Cc1ccncc1)C2=O	79*	0	5	-2	-3	.	2	95
COc1cc(NC(=O)CN2C(=O)CSc3ccc(S(=O)(=O)N4CCCC4)cc32)cc(OC)c1	0	0	12	-2	.	i	.	.
Cc1cnc(NC(=O)Cc2c[nH]c3ccccc23)s1	51*	0	20	-1	-16	i	-1	99
O=C(CSc1nc2[nH]c(=O)cc(O)c2s1)Nc1nncs1	.	.	-1	.	.	.	.	.
O=C(c1ccoc1)N1CCCC(N2CCN(c3ccc(F)cc3)CC2)C1 (centres undefined)	0	0	1	2	53	i	.	.
COc1cccc(N2CCN(C(=O)c3ccc(CS(=O)Cc4ccc(Cl)cc4)o3)CC2)c1 (centres undefined)	2	0	4	-1	-4	i	.	.
